# Many of the other results were omitted from the sample, so the strongest signals are more common in it than they were.
# B1: CCL1 (Coprinopsis cinerea) (protein)
# chain: MDTQAKPPAGRYVIYNRVLSPNGEKLALTYPGYQREALTLTPLHHSANQIWILNNWDATTSSLTPETARNTQVGWGSGNVPIVLPPGNYVWTLASSAGGYIIQDGGKTVYWNAGEAVANTKVSIGGDNGLQARWIFERV
# Assays:
# Experiment in all cases: glycan array binding signal (z-score within array); higher = stronger binding
# Conditions in all cases: glycan notation: IUPAC condensed, linker removed
# [1] = target: Fuc(a1-2)Gal(b1-3)GlcNAc6S
# How it was run: (§1)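 Columns mapping to the same glycan were averaged after glycan names were converted to IUPAC-condensed notation. The data come from 3228 arrays in the Consortium for Functional Glycomics database, limited to those with an available protein sequence. Binding is reported as a within-array Z-score averaged across arrays of one protein sequence and across linkers.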
# [2] = target: Fuc(a1-2)Gal(b1-3)[Fuc(a1-4)]GlcNAc(b1-2)Man(a1-3)[Fuc(a1-2)Gal(b1-3)[Fuc(a1-4)]GlcNAc(b1-2)Man(a1-6)]Man(b1-4)GlcNAc(b1-4)GlcNAc
# How it was run: as §1
# [3] = target: Fuc(a1-2)Gal(b1-3)[Fuc(a1-4)]GlcNAc(b1-2)Man(a1-6)[Fuc(a1-2)Gal(b1-3)[Fuc(a1-4)]GlcNAc(b1-2)Man(a1-3)]Man(b1-4)GlcNAc(b1-4)[Fuc(a1-6)]GlcNAc
# How it was run: as §1
# [4] = target: Fuc(a1-2)Gal(b1-3)[Fuc(a1-4)]GlcNAc(b1-3)[Gal(b1-4)GlcNAc(b1-6)]Gal(b1-4)Glc
# How it was run: as §1
# Fuc(a1-2)Gal(b1-4)Glc = target: Fuc(a1-2)Gal(b1-4)Glc
# How it was run: as §1
# [5] = target: Fuc(a1-2)Gal(b1-4)GlcNAc(b1-3)[Fuc(a1-2)Gal(b1-4)GlcNAc(b1-6)]GalNAc
# How it was run: as §1
# [6] = target: Fuc(a1-2)Gal(b1-4)[Fuc(a1-3)]GlcNAc(b1-3)[Neu5Ac(a2-6)Gal(b1-4)GlcNAc(b1-6)]Gal(b1-4)Glc
# How it was run: as §1
# [7] = target: Fuc(a1-2)Gal6S(b1-4)Glc6S
# How it was run: as §1
# [8] = target: Fuc(a1-2)[Gal(a1-3)]Gal(b1-3)GlcNAc(b1-2)Man(a1-3)[Fuc(a1-2)[Gal(a1-3)]Gal(b1-3)GlcNAc(b1-2)Man(a1-6)]Man(b1-4)GlcNAc(b1-4)GlcNAc
# How it was run: as §1
# [9] = target: Fuc(a1-2)[Gal(a1-3)]Gal(b1-4)[Fuc(a1-3)]GlcNAc
# How it was run: as §1
# [10] = target: Fuc(a1-2)[GalNAc(a1-3)]Gal(b1-4)GlcNAc(b1-3)Gal(b1-4)GlcNAc
# How it was run: as §1
# [11] = target: Fuc(a1-3)[Gal(b1-4)]GlcNAc(b1-2)Man(a1-3)[Fuc(a1-3)[Gal(b1-4)]GlcNAc(b1-2)Man(a1-6)]Man(b1-4)GlcNAc(b1-4)GlcNAc
# How it was run: as §1
# [12] = target: Fuc(a1-3)[Gal(b1-4)]GlcNAc(b1-3)Gal(b1-3)[Fuc(a1-4)]GlcNAc
# How it was run: as §1
# [13] = target: Fuc(a1-3)[Gal(b1-4)]GlcNAc(b1-4)Gal(b1-4)[Fuc(a1-3)]GlcNAc(b1-4)Gal(b1-4)[Fuc(a1-3)]GlcNAc
# How it was run: as §1
# [14] = target: Fuc(a1-3)[GalNAc(b1-4)]GlcNAc
# How it was run: as §1
# [15] = target: Fuc(a1-3)[GalNAc(b1-4)]GlcNAc6S
# How it was run: as §1
# [16] = target: Fuc(a1-3)[GalNAc3S(b1-4)]GlcNAc
# How it was run: as §1
# [17] = target: Gal(a1-3)Gal(b1-3)[Fuc(a1-4)]GlcNAc(b1-2)Man(a1-3)[Gal(a1-3)Gal(b1-3)[Fuc(a1-4)]GlcNAc(b1-2)Man(a1-6)]Man(b1-4)GlcNAc(b1-4)GlcNAc
# How it was run: as §1
# Gal(a1-4)GlcNAc = target: Gal(a1-4)GlcNAc
# How it was run: as §1
# Gal(b1-3)Gal = target: Gal(b1-3)Gal
# How it was run: as §1
# Gal(b1-3)Gal(b1-4)GlcNAc = target: Gal(b1-3)Gal(b1-4)GlcNAc
# How it was run: as §1
# Gal(b1-3)GalNAc = target: Gal(b1-3)GalNAc
# How it was run: as §1
# [18] = target: Gal(b1-3)GlcNAc(b1-2)Man(a1-3)[Gal(b1-3)GlcNAc(b1-2)Man(a1-6)]Man(b1-4)GlcNAc(b1-4)GlcNAc
# How it was run: as §1
# [19] = target: Gal(b1-3)GlcNAc(b1-3)Gal(b1-4)[Fuc(a1-3)]GlcNAc(b1-6)[Gal(b1-3)GlcNAc(b1-3)]Gal(b1-4)Glc
# How it was run: as §1
# [20] = target: Gal(b1-4)GlcNAc(b1-2)Man(a1-3)[GlcNAc(b1-2)Man(a1-6)]Man(b1-4)GlcNAc(b1-4)GlcNAc
# How it was run: as §1
# [21] = target: Gal(b1-4)GlcNAc(b1-2)Man(a1-6)Man(b1-4)GlcNAc(b1-4)GlcNAc
# How it was run: as §1
# [22] = target: Gal(b1-4)GlcNAc(b1-2)[Gal(b1-4)GlcNAc(b1-6)]Man(a1-6)[Gal(b1-4)GlcNAc(b1-2)Man(a1-3)]Man(b1-4)GlcNAc(b1-4)GlcNAc
# How it was run: as §1
# [23] = target: Gal(b1-4)GlcNAc(b1-6)GalNAc
# How it was run: as §1
# [24] = target: Gal3S(b1-3)[Fuc(a1-4)]GlcNAc
# How it was run: as §1
# Gal3S(b1-4)GlcNAc = target: Gal3S(b1-4)GlcNAc
# How it was run: as §1
binder,measurement,setting,value
B1,glycan array binding signal (z-score),[1],-0.097
same,glycan array binding signal (z-score),[2],-0.006
same,glycan array binding signal (z-score),[3],-0.148
same,glycan array binding signal (z-score),[4],-0.144
same,glycan array binding signal (z-score),Fuc(a1-2)Gal(b1-4)Glc,-0.127
same,glycan array binding signal (z-score),[5],-0.025
same,glycan array binding signal (z-score),[6],-0.142
same,glycan array binding signal (z-score),[7],-0.033
same,glycan array binding signal (z-score),[8],-0.131
same,glycan array binding signal (z-score),[9],-0.138
same,glycan array binding signal (z-score),[10],-0.161
same,glycan array binding signal (z-score),[11],0.237
same,glycan array binding signal (z-score),[12],1.7
same,glycan array binding signal (z-score),[13],1.68
same,glycan array binding signal (z-score),[14],8.48
same,glycan array binding signal (z-score),[15],13.6
same,glycan array binding signal (z-score),[16],7.46
same,glycan array binding signal (z-score),[17],-0.081
same,glycan array binding signal (z-score),Gal(a1-4)GlcNAc,-0.164
same,glycan array binding signal (z-score),Gal(b1-3)Gal,-0.15
same,glycan array binding signal (z-score),Gal(b1-3)Gal(b1-4)GlcNAc,-0.151
same,glycan array binding signal (z-score),Gal(b1-3)GalNAc,-0.163
same,glycan array binding signal (z-score),[18],-0.119
same,glycan array binding signal (z-score),[19],0.276
same,glycan array binding signal (z-score),[20],-0.106
same,glycan array binding signal (z-score),[21],-0.133
same,glycan array binding signal (z-score),[22],-0.131
same,glycan array binding signal (z-score),[23],-0.142
same,glycan array binding signal (z-score),[24],-0.116
same,glycan array binding signal (z-score),Gal3S(b1-4)GlcNAc,-0.123
